PubChem BioAssay AID631 (The Scripps Research Institute Molecular Screening Center, 2007)
Out of some 200,000 compounds screened, about 810 (0.41%) were called active. No stated cut-off is given here; in the data, active means activation above about 19%; inactive means the rest. The full list was thinned out, with actives kept by preference.

Target: Peroxisome proliferator-activated receptor gamma (Homo sapiens) (UniProt P37231)
Experiment: enhancers of SRC-1 binding to PPARgamma – biochemical, primary screen (AID 631);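 further: 0% = DMSO and 100% = reference agonist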
Settings: PPARgamma-SRC-1 coactivator recruitment biochemical assay; at 8 µM; hits give high values

Chain of Peroxisome proliferator-activated receptor gamma (Homo sapiens) (P37231 whole entry, looked up): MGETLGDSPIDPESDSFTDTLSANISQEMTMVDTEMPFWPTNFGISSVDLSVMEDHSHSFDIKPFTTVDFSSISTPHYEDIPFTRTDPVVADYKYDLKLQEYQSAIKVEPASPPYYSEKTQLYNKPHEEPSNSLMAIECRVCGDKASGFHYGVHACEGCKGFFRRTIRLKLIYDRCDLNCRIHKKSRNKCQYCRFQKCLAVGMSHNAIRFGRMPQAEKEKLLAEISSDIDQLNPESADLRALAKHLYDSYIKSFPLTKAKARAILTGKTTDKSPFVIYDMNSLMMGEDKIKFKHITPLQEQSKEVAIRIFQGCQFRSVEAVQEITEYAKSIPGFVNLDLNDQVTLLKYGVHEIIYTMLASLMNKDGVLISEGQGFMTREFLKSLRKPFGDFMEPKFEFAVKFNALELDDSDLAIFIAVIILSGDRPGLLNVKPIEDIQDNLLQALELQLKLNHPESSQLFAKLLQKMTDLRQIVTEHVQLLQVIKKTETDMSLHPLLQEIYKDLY

activation, active:
NC(=O)CSc1oc(-c2cccs2)nc1S(=O)(=O)c1ccccc1 20.3%
CN(C)c1ccc(N/C=C/C(=O)C(F)(F)F)cc1 31.5%
O=C(O)Cc1sc(-c2ccccc2)nc1-c1cccs1 28.9%
Cc1ccccc1-c1n[nH]c(=S)n1/N=C/c1ccc(-c2ccccc2Br)o1 32.5%
CCOC(=O)CC(=O)CSc1nc(-c2ccccc2)cc(-c2ccc(Cl)cc2)c1C#N 22.2%
CC(=O)c1ccc(S(=O)(=O)N2CCN(c3nc4c(C)c(C)ccc4cc3C#N)CC2)cc1 27.9%
COc1cccc(NC(=S)NC(=O)c2c(Cl)c(C)nn2C)c1 30.8%
CCc1ccc(-n2c(SCc3cc(=O)n4cc(Br)ccc4n3)nc3[nH]ncc3c2=O)cc1 23.4%
Cc1n[nH]c(=O)nc1N/N=C/c1cccs1 22.1%
Cn1c(=O)cc(SCC(=O)N2CCN(C(=O)c3ccco3)CC2)c2ccccc21 49.4%
Cc1cc(C)c2cc(CN(Cc3cccs3)Cc3nnnn3CC3CCCO3)c(=O)[nH]c2c1 (configuration not stated) 23.5%

activation, inactive:
Cc1nn2cc(-c3ccc(Cl)cc3)cnc2c1Br 9.4%
CCn1c(=O)cc(SCC(=O)NCCC2=CCCCC2)c2ccccc21 13.8%
CCOC(=O)c1c(N)nn(C(=O)c2ccccc2)c1-c1ccccc1 3%
O=C(Cc1ccccc1Cl)N1CCN(c2ccccn2)CC1 -1%
Cc1ccc(NC(=O)CSCC(=O)NC2CCCCC2)cc1 6.7%
COc1ccccc1C1/C(=C(/O)c2ccc(OC(C)C)cc2)C(=O)C(=O)N1c1cc(C)on1 (configuration not stated) 16.5%
CCCc1nnc(NC(=O)c2cccs2)s1 -1.6%
COc1ccc(OC)c(C(=O)CSc2nnc(-c3cccs3)o2)c1 11.4%
COc1cccc2c1CCC(NC(C)=O)C2=O (configuration not stated) 0.5%
CNS(=O)(=O)c1ccc(N2CCCC2=O)c([N+](=O)[O-])c1 -1.5%
Cc1ccsc1C1C(C#N)=C(N)OC2=C1C(=O)CC(C)(C)C2 (configuration not stated) 11.2%
CN(CCc1cnn(C)c1)Cc1cn(C)nc1-c1ccccc1F -5.8%
CCOC(=O)N1CCC(NC(=O)COc2cc(=O)n(C)c3ccccc23)CC1 -0.7%
Cc1c(Cc2ccccc2)c(=O)oc2cc(OCC(N)=O)ccc12 -0.5%
Cc1ccc(Nc2ccccc2N)cc1 7.5%
Cn1c(SCC(=O)Nc2ccc(Br)cc2F)nnc1-c1ccco1 0.1%
COc1cc(OC)c(C2=NOC(C(=O)Nc3c(C)n(C)n(-c4ccccc4)c3=O)C2)cc1Cl (configuration not stated) 3.3%
Cc1cc(NC(=O)CSc2nnc(Nc3ccccc3F)s2)no1 -0.2%
CC(=O)c1ccc(-n2nnnc2SCC(=O)N2CCN(C(=O)c3ccco3)CC2)cc1 0.3%
Cc1nc(SCc2ccc(F)cc2)c([N+](=O)[O-])[nH]1 5.8%
CCn1ccnc1CN(C)Cc1nc(-c2ccc3c(c2)OCO3)no1 3.8%
COc1cc(C2C(C(=O)c3ccc(C)o3)=C(O)C(=O)N2Cc2cccnc2)ccc1O (configuration not stated) -0.3%
CSCCC(=O)N1CCCC(CNC(=O)c2ccccc2Cl)C1 (configuration not stated) 6%
COc1ccc(C2/C(=C(/O)c3ccccc3)C(=O)C(=O)N2c2ncccn2)cc1OC (configuration not stated) 8.9%
COC(=O)c1[nH]c2ccccc2c1NC(=O)CN1CCCc2ccccc21 0.3%
COc1cccc(C2SCC(=O)N2c2cccc(C)c2)c1OC (configuration not stated) 2.3%
CC(C)(C)CC(=O)Nc1nnc(SCC(=O)NCc2cccs2)s1 10.6%
C=CCN(CC=C)CCOc1ccccc1[N+](=O)[O-] 2.5%
CNC(=O)c1[nH]cnc1C(=O)N[C@@H](CC(C)C)C(=O)OC(C)(C)C 5.5%
O=C(/C=C/c1cnc2ccccc2n1)NC1CCCCCC1 -0.4%
C=CCn1c(-c2sc(-c3ccccc3)nc2C)n[nH]c1=S 0.8%
CC(=O)c1cccc(CN2CCC(CO)(Cc3ccccc3)CC2)c1 0%
CCOC(=O)Cc1csc(SCC(=O)NC(C)C23CC4CC(CC(C4)C2)C3)n1 (configuration not stated) -9%
N#C/C(C(=O)N1CCOCC1)=C1/SC(Cc2ccc(F)cc2)C(=O)N1c1ccccc1 (configuration not stated) -4.4%
CSc1nc2nc(-c3cccc(C(F)(F)F)c3)ccn2n1 3.3%
CCOC(=O)C1CCN(C(=O)Cn2cc(C#N)c3ccccc32)CC1 -2.2%
Cc1ccccc1-c1n[nH]c(=S)n1C 3.3%
S=C(NN=C1CCN(Cc2ccccc2)CC1)NC1CCCCC1 -1.7%
Cn1c(-c2sccc2OCc2cccc(C(F)(F)F)c2)n[nH]c1=S 2.2%
Cc1ccc(C(=O)Cc2nnc(C)s2)cc1 -2.5%
COc1ccc(-c2ccc(CCC(=O)O)n2NC(=O)c2ccc(C(C)(C)C)cc2)cc1 4.4%
CCOC(=O)CNC(=O)N1c2ccccc2Sc2ccccc21 8.4%
COc1ccccc1C1/C(=C(/O)c2ccc(C)cc2)C(=O)C(=O)N1Cc1ccco1 (configuration not stated) 10.8%
CC(=O)Nc1ccc(OCC(=O)NCc2ccc(C)cc2)cc1 -5.7%
O=C(Nn1cnc2ccccc2c1=O)c1ccccc1 12.8%
c1csc(-c2nnc(COc3ccc4c(c3)OCO4)o2)c1 0.1%
CC1(C)CN(c2ccc(-c3ccnc4ncnn34)cc2)C1=O -2.6%
CC(=O)Nc1ccc(CN2CCN(Cc3ccc(F)c(F)c3)C(CCO)C2)cc1 (configuration not stated) 3.4%
COc1cccc(NC(=S)NCc2ccco2)c1 -2.7%
COc1ccc(Cl)cc1C(=O)NCc1cn(C)nc1C 0.6%
Cc1ccc(Cc2cnc(NC(=O)/C(C#N)=C/c3ccc(-c4cccc([N+](=O)[O-])c4)o3)s2)cc1 2.6%
